Reference: the supplement of paper PMC3724861
Only a selection was taken, and hits are over-represented in it overall. No count for the full screen is at hand.

tested on: T1, Caupolican (Caup) homeodomain DNA-binding domain; test: PBM E-score (8-mer, recovered from the published 9-mer minima) (E-score (dimensionless, -0.5 to 0.5)); Drosophila protein; higher = stronger relative binding preference, active = 0.31 or more
T1 sequence: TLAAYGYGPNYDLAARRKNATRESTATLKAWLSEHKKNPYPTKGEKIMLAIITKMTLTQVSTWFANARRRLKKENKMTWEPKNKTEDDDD
Method in brief: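 Caup's homeodomain DNA-binding domain (residues 214-303) was made by in vitro transcription and translation and applied at 100 nM to custom-designed protein binding microarrays. Each value is an enrichment score that gives relative binding preference for a short DNA word, with higher meaning stronger. The 8-mer values were recovered from published 9-mer scores, each of which was the minimum of its two constituent 8-mer scores. A cutoff of 0.31 marks candidate sites.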

PBM E-score, active:
CTTGTCAC 0.322
GATGTCAA 0.332
GACAAGCA 0.321
ATATGTAA 0.34
AACATACA 0.361
ACATATCA ≥ 0.321
TAGTAACA ≥ 0.316
ATATAACA 0.372
AGTTACAT 0.319
AACATATT ≥ 0.347
ACATGACT 0.374
AACATGCG 0.356
AAACATGT 0.443
CTATGTAA 0.338
GCCTTGTA 0.321
AACAAGTG 0.334
ACAACAAC 0.36
CATGTAGG 0.356
ATGTAAAG 0.317

PBM E-score, inactive:
CACTACAC 0.206
CAACATGG 0.295
ATCACAAC 0.212
GCGTACAC 0.217
AGCACACG 0.042
GAGCACAC 0.00424
ATGACAGG 0.117
GACAAGAA 0.297
AGTGAAAC 0.108
ATCCCGAC -0.0204
ATACACGG 0.299
GGATGCTA -0.0509
TATAGAAA 0.118
CGTATCAC 0.101
GCTGCGGA -0.178
ATCGTGTG 0.149
AGTACAAA 0.26
GTATAAAA 0.116
AAGCGCGA -0.033
AATATGTC 0.297
ATCGACGG -0.105
GATGTCCA 0.195
ACGTGTGG 0.0393
ACCTGTCT 0.144
GCGTTTAC -0.0438
GACAAATA 0.218
ACATAACC 0.22
ACATAAAA 0.221
CCCCAAAC -0.0197
ATCATAAC 0.156
AGTGAATG 0.0689
AACAAGAG 0.243
ATCATCCG 0.0593
CATAGTGA 0.155
CTAACAAC 0.278
CATTAACA 0.234
AGCATGAA 0.102
CAAGACTA 0.107
GCAAGTGC -0.0754
CCTTGTTC 0.24
CCGGGAGC -0.282
AACCTATT 0.0185
ACGGGTAC 0.103
ATGTAACC 0.275
CGTCAACA 0.0802
CTGTATTA 0.159
CTTGGATC 0.0244
AGGGCAAC -0.0847
CCTCTGCC -0.243
GAGCATGA 0.0786
AAACATCG 0.217
AGTACACT 0.181
TCTCGAGA 0.0237
AAGCATAA 0.0796
TACTGCAA 0.125
GCAGGTTA -0.0457
GCCACCAC -0.199
GAGCGGCA -0.199
GATGACAA 0.308
GTCAACAA 0.285
AGACATTA 0.201
ACAAATGG 0.193
ACTTGTCC 0.237
AACAAATG 0.174
ATGTGTTC 0.266
CGGTCTGA -0.0584
GTGAACAC 0.256
ATTATGTC 0.227
AAGGAATT -0.0309
ACAAACAG 0.258
GCAAGTAC 0.176
GAGATGGA -0.0584
CAACTCAC 0.0566
AGATGTAC 0.299
AACAACGT 0.252
GAAATGTC 0.114
AAATCCAG 0.0354
GCTTAAAA -0.0795
ATATGTCA 0.305
ATACCAGC -0.0192
CCCAAGCA -0.0938
GCCGGGGA -0.241
CGTCTTGA -0.0138
GGGTACAA 0.242
GCAGTACA 0.196
GAAGTACA 0.269
ATGGTATC 0.109
ATCATGTG 0.226
TCAACGAA 0.0771
CTGTGCGA -0.0551
CGCTTGAA 0.0019
ATAATCAG 0.101
ATGTGTGG 0.0766
GTCGTATA 0.165
